In PubChem BioAssay (NCATS):
Records with an inconclusive call do not appear. Activity calls are given as the source filed them. Calls come from the whole dose curve; as a rule, active = well fitted inhibition curve with a large enough effect; inconclusive = small, poorly fitted or top-dose-only effect; inactive = flat fitted curve, though single readings scatter.

What was measured:
Assay in all cases: qHTS profiling for inhibitors of Plasmodium falciparum proliferation (AID 504749); note: nearly all actives have a fitted effect of over 60% in size
Conditions in all cases: P. falciparum in erythrocytes, SYBR Green DNA, 72 h; series mostly up to 28.7 µM
CP291 = test system: CP291
Procedure, shortened: (§1)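 Quantitative HTS: compounds pinned into medium, infected erythrocytes added (0.3% parasitemia, 2.5% hematocrit), 72 h culture at 37 C under 5% CO2. Saponin/Triton lysis with SYBR Green I, overnight RT, then fluorescence read.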

CP297 = test system: CP297
Procedure, shortened: as §1

CP305 = test system: CP305
Procedure, shortened: as §1

CP315 = test system: CP315
Procedure, shortened: as §1

CP325 = test system: CP325
Procedure, shortened: as §1

CP329 = test system: CP329
Procedure, shortened: as §1

CP335 = test system: CP335
Procedure, shortened: as §1

DFO2036 = test system: DFO2036
Procedure, shortened: as §1

DIV14 = test system: DIV14
Procedure, shortened: as §1

DIV17 = test system: DIV17
Procedure, shortened: as §1

DIV30 = test system: DIV30
Procedure, shortened: as §1

Dd2 = test system: Dd2
Procedure, shortened: as §1

ECU = test system: ECU
Procedure, shortened: as §1

FAB9 = test system: FAB9
Procedure, shortened: as §1

GB4 = test system: GB4
Procedure, shortened: as §1

HB3 = test system: HB3
Procedure, shortened: as §1

JCK = test system: JCK
Procedure, shortened: as §1

N140 = test system: N140
Procedure, shortened: as §1

P93_24 = test system: P93_24
Procedure, shortened: as §1

ICS = test system: ICS
Procedure, shortened: as §1

Measured: Potency
Potency is the fitted concentration of half-maximal effect.

C[C@@](Cc1ccc(O)c(O)c1)(NN)C(=O)O
not listed: ICS
inactive: all other assays above

FCOC(C(F)(F)F)C(F)(F)F
inactive: all assays above

c1ccc2c(c1)Sc1ccccc1N2CCN1CCCC1
active: CP291 13.5 µM | CP297 12 µM | CP305 15.1 µM | CP315 12 µM | CP325 15.1 µM | CP329 15.1 µM | CP335 9.53 µM | DFO2036 10 µM | DIV14 6.01 µM | DIV17 6.75 µM | DIV30 12 µM | Dd2 5.62 µM | ECU 10 µM | GB4 7.57 µM | ICS 3.98 µM | N140 7.94 µM | P93_24 7.08 µM
inactive: FAB9 | JCK

CCCCCCCCCCCCCCCCCCCCCC(=O)Nc1ccn([C@@H]2O[C@H](CO)[C@@H](O)[C@@H]2O)c(=O)n1
not listed: GB4 | ICS
inactive: all other assays above

CC(=O)Oc1cccc2c1C(=O)c1c(OC(C)=O)cc(C(=O)O)cc1C2=O
not listed: N140
inactive: all other assays above

FC(F)(F)C(F)(F)C(F)(F)C(F)(F)C(F)(F)C(F)(F)F
inactive: all assays above

CC(C)CCCCCCc1ccc(O)cc1
active: ICS 12.6 µM
not listed: ECU | P93_24
inactive: all other assays above

CC(C)CCC[C@@H](C)[C@H]1CC[C@H]2[C@@H]3CC[C@@H]4C[C@H](O)CC[C@]4(C)[C@H]3CC[C@]12C
inactive: all assays above

CC1(O)CCC(C(C)(C)O)CC1 (stereo not given)
inactive: all assays above

FC(F)OC(Cl)C(F)(F)F (stereo not given)
not listed: DIV17
inactive: all other assays above

CC(C)c1nc(N(C)S(C)(=O)=O)nc(-c2ccc(F)cc2)c1/C=C/C(O)CC(O)CC(=O)O (stereo not given)
inactive: all assays above

O=C(O)COc1ccc(CCNS(=O)(=O)c2ccccc2)s1
inactive: all assays above

COc1ccc(-c2noc(CC(=O)O)c2-c2ccc(OC)cc2)cc1
not listed: GB4
inactive: all other assays above

Nc1nccs1
inactive: all assays above

O=C1c2ccccc2C(=O)C1c1ccc(Cl)cc1
not listed: ECU | ICS
inactive: all other assays above

CC(=O)Nc1c(I)c(C(=O)O)c(I)c(N(C)C(C)=O)c1I
not listed: ECU
inactive: all other assays above

CCCCCCCCCCCCOCCCN
inactive: all assays above

CC/C=C\C/C=C\C/C=C\C/C=C\C/C=C\C/C=C\CCC(=O)O
active: ICS 12.6 µM
not listed: ECU
inactive: all other assays above

CC(/C=C/C=C(\C)C(=O)O[C@@H]1O[C@H](CO[C@@H]2O[C@H](CO)[C@@H](O)[C@H](O)[C@H]2O)[C@@H](O)[C@H](O)[C@H]1O)=C\C=C\C=C(C)\C=C\C=C(/C)C(=O)O[C@@H]1O[C@H](CO[C@@H]2O[C@H](CO)[C@@H](O)[C@H](O)[C@H]2O)[C@@H](O)[C@H](O)[C@H]1O
not listed: DIV14
inactive: all other assays above

C[C@H](CCCC(C)(C)O)[C@H]1CC[C@H]2[C@@H]3CC=C4C[C@@H](O)CC[C@]4(C)[C@H]3CC[C@]12C
active: Dd2 15.8 µM | ICS 12.6 µM
not listed: HB3
inactive: all other assays above

CC(C)c1ncc([N+](=O)[O-])n1C
inactive: all assays above

OC/C=C/c1ccccc1
inactive: all assays above

Cc1cc(C)c(NC(=O)C[C@H](CC(=O)O)c2cccc3ccccc23)c(C(=O)N2CCC3(CCCC3)CC2)c1
not listed: Dd2 | ICS
inactive: all other assays above

C=CC(=O)O
not listed: DIV14
inactive: all other assays above

Cc1ccc(C(C)(C)c2ccc(C)cc2)cc1
not listed: DIV14
inactive: all other assays above

C=CCOc1ccc(CC(=O)O)cc1Cl
not listed: CP335
inactive: all other assays above

O=[N+]([O-])c1c(Cl)cccc1-c1c[nH]cc1Cl
not listed: DIV14 | ICS
inactive: all other assays above

FC(F)(F)C(F)(F)C(F)(F)C(F)(F)C(F)(F)F
not listed: DIV14
inactive: all other assays above

C[C@]12CCC(=O)C[C@@H]1CC[C@@H]1[C@@H]2CC[C@]2(C)C=CC[C@@H]12
not listed: CP335 | HB3 | N140 | ICS
inactive: all other assays above

CC(C)=CCC/C(C)=C/C=C/C(C)=C/C=C/C(C)=C/C=C/C=C(C)/C=C/C=C(C)/C=C/C=C(\C)CCC=C(C)C
active: ICS 11.2 µM
not listed: DIV14 | ECU | HB3 | P93_24
inactive: all other assays above

O=C(OCc1ccccc1)c1cccnc1
not listed: DIV14 | ICS
inactive: all other assays above

COC(=O)CCC[N+](C)(C)C
not listed: DIV14
inactive: all other assays above

NC(N)=O
not listed: DIV14
inactive: all other assays above

NCC[C@H](O)C(=O)N[C@@H]1C[C@H](N)[C@@H](O[C@H]2O[C@H](CN)[C@@H](O)[C@H](O)[C@H]2O)[C@H](O)[C@H]1O[C@H]1O[C@H](CO)[C@@H](O)[C@H](N)[C@H]1O
not listed: CP335
inactive: all other assays above

COC(=O)[C@@H](N)CS
not listed: CP335
inactive: all other assays above

COc1ccccc1N1CCN(CCCC(=O)c2ccc(F)cc2)CC1
not listed: DIV14 | DIV17 | ICS
inactive: all other assays above

O=C(OCc1ccccc1)c1ccc(O)cc1
not listed: DIV14
inactive: all other assays above

Cc1c(C)c2c(c(C)c1OC(=O)CCC(=O)O)CC[C@@](C)(CCC[C@H](C)CCC[C@H](C)CCCC(C)C)O2
active: Dd2 11.2 µM | ICS 11.2 µM
not listed: CP335 | HB3
inactive: all other assays above

O=C(O[C@H]1CN2CCC1CC2)N1CCc2ccccc2[C@@H]1c1ccccc1
active: DIV14 3.79 µM | DIV17 4.26 µM | Dd2 4.47 µM
not listed: CP335 | DIV30 | ECU | GB4 | P93_24 | ICS
inactive: all other assays above

Nc1ccc(N=Nc2ccccc2)c(N)n1
active: GB4 13.5 µM
not listed: CP335 | ECU | FAB9 | N140
inactive: all other assays above

CC1CC(OC(=O)C(O)c2ccccc2)CC(C)(C)C1 (stereo not given)
not listed: CP335
inactive: all other assays above

CCCc1nc(C(C)(C)O)c(C(=O)OCc2oc(=O)oc2C)n1Cc1ccc(-c2ccccc2-c2nn[nH]n2)cc1
not listed: CP335 | DIV17 | ICS
inactive: all other assays above

CCCCCCCCCCCCCCCCCC(=O)OC[C@@H](O)[C@H]1OC[C@H](O)[C@H]1O
not listed: DIV14 | DIV30
inactive: all other assays above

N=C(N)c1ccc(/C=C/c2ccc(C(=N)N)cc2O)cc1
inactive: JCK
active: CP291 6.75 µM | CP297 5.36 µM | CP305 6.01 µM | CP315 6.01 µM | CP325 3.38 µM | CP329 2.13 µM | DFO2036 1.12 µM | DIV14 6.75 µM | DIV17 6.01 µM | DIV30 2.13 µM | Dd2 0.112 µM | ECU 10 µM | FAB9 1.26 µM | GB4 0.536 µM | HB3 11.2 µM | ICS 1.26 µM | N140 17.8 µM

CN(C)CCOc1ccc(/C(=C(/CCCl)c2ccccc2)c2ccccc2)cc1
not listed: DIV14 | DIV17 | GB4
inactive: all other assays above

O=P(O)(O)OP(=O)(O)O
active: N140 8.91 µM
not listed: DIV14 | DIV17 | DIV30 | GB4 | JCK | ICS
inactive: all other assays above

CCOC(=O)C1=C(COCCN)NC(C)=C(C(=O)OC)C1c1ccccc1Cl (stereo not given)
active: DIV14 12 µM
not listed: CP335 | DIV17 | Dd2 | ECU | GB4 | N140 | P93_24 | ICS
inactive: all other assays above

Cc1ccc(S(=O)(=O)O)cc1C
not listed: CP335
inactive: all other assays above

Cc1ncc(C[n+]2csc(CCO)c2C)c(N)n1
not listed: CP335
inactive: all other assays above

O=C(O)c1cc(N=Nc2ccc(O)c(C(=O)O)c2)ccc1O
not listed: DIV14 | ICS
inactive: all other assays above

O=C(Nc1ccc(O)cc1)c1ccccc1O
not listed: CP335 | DIV30 | ECU
inactive: all other assays above

CC(CCc1ccc(O)cc1)NCC(O)c1ccc(O)cc1 (stereo not given)
not listed: DIV14
inactive: all other assays above

O=C1[O][Bi][O]c2ccccc21
not listed: CP335
inactive: all other assays above

C[C@H]1O[C@@H](O[C@H]2[C@@H](O)C[C@H](O[C@H]3[C@@H](O)C[C@H](O[C@H]4CC[C@@]5(C)[C@H](CC[C@@H]6[C@@H]5C[C@@H](O)[C@]5(C)[C@@H](C7=CC(=O)OC7)CC[C@]65O)C4)O[C@@H]3C)O[C@@H]2C)C[C@H](O)[C@@H]1O
not listed: DIV14
inactive: all other assays above

OC1OC[C@@H](O)[C@H](O)[C@@H]1O (stereo not given in full)
not listed: CP335
inactive: all other assays above

CCC(O)c1ccccc1 (stereo not given)
not listed: CP335
inactive: all other assays above
